Measured values taken from ChEMBL document CHEMBL2218924, “A broad activity screen in support of a chemogenomic map for kinase signalling research and drug discovery” (Biochem J, 2013).

Key:
[1] = biological target: Focal adhesion kinase 1 (Homo sapiens) (UniProt Q05397); details: at 10 µM
[2] = biological target: Fibroblast growth factor receptor 1 (Homo sapiens) (UniProt P11362); details: at 1 µM
[3] = biological target: Fibroblast growth factor receptor 1 (Homo sapiens) (UniProt P11362); details: at 10 µM
[4] = biological target: Fibroblast growth factor receptor 2 (Homo sapiens) (UniProt P21802); details: at 1 µM
[5] = biological target: Fibroblast growth factor receptor 2 (Homo sapiens) (UniProt P21802); details: at 10 µM
[6] = biological target: Fibroblast growth factor receptor 3 (Homo sapiens) (UniProt P22607); details: at 1 µM
Sequence of Fibroblast growth factor receptor 3 (Homo sapiens) (P22607 23-806 limits assumed): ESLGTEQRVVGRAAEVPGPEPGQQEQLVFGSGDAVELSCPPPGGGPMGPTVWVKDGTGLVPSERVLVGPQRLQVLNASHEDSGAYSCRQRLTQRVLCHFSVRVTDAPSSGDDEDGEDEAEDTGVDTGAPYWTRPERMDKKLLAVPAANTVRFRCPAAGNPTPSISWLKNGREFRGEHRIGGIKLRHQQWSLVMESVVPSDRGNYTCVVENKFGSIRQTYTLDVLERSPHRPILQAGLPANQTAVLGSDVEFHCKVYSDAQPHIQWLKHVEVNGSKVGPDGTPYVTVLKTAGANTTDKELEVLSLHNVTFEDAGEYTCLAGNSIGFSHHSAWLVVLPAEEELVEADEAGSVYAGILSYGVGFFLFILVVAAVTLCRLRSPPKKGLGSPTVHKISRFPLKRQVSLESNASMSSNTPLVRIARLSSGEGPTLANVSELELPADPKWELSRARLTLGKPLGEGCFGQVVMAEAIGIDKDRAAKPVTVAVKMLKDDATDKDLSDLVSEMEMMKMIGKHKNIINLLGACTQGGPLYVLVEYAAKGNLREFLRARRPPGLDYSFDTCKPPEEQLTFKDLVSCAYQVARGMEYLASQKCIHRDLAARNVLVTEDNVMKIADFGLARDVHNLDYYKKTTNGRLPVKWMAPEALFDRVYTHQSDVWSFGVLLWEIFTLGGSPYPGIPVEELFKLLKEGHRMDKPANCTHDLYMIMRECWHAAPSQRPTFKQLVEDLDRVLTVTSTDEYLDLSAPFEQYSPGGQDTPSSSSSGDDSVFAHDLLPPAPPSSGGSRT

[7] = biological target: Fibroblast growth factor receptor 3 (Homo sapiens) (UniProt P22607); details: at 10 µM
[8] = biological target: Tyrosine-protein kinase Fgr (Homo sapiens) (UniProt P09769); details: at 10 µM
[9] = biological target: Vascular endothelial growth factor receptor 3 (Homo sapiens) (UniProt P35916); details: at 1 µM
[10] = biological target: Tyrosine-protein kinase Fes/Fps (Homo sapiens) (UniProt P07332); details: at 1 µM
[11] = biological target: Tyrosine-protein kinase Fes/Fps (Homo sapiens) (UniProt P07332); details: at 10 µM
[12] = biological target: Tyrosine-protein kinase Fgr (Homo sapiens) (UniProt P09769); details: at 1 µM
[13] = biological target: Vascular endothelial growth factor receptor 1 (Homo sapiens) (UniProt P17948); details: at 1 µM
Sequence of Vascular endothelial growth factor receptor 1 (Homo sapiens) (P17948 whole entry): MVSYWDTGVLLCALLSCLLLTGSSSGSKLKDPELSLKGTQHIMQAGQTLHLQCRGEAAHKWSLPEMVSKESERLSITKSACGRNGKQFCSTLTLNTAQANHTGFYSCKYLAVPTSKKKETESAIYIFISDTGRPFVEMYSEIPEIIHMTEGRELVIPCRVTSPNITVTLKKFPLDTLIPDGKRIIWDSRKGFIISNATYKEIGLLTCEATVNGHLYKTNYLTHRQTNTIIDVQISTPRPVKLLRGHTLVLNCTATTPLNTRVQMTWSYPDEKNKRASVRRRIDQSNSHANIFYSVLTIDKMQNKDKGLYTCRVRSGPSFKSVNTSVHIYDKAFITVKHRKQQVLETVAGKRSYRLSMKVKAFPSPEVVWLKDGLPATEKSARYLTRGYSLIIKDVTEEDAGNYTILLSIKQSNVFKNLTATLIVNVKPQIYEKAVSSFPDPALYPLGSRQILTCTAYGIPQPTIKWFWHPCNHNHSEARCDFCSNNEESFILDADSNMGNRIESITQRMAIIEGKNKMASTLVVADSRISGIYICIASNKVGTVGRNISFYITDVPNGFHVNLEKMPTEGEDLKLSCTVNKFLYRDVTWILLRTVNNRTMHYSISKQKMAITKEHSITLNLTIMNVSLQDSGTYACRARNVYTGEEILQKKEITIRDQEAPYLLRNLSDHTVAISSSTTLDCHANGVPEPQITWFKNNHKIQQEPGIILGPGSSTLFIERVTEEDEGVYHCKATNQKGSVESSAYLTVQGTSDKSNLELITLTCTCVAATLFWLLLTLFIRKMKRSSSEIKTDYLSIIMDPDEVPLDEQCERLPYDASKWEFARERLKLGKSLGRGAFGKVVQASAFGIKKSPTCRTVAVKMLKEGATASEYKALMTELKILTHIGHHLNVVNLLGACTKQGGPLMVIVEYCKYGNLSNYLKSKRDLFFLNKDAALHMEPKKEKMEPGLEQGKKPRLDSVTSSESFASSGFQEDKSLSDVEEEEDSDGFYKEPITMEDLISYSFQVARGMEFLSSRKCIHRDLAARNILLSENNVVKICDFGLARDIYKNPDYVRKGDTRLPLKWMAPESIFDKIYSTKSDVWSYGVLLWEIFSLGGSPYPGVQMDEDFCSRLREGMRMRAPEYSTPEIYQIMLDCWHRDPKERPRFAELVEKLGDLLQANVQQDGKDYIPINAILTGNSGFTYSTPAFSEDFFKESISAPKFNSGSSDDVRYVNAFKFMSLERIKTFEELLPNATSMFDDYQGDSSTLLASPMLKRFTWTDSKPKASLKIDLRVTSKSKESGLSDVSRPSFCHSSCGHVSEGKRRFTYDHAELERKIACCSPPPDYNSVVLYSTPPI

[14] = biological target: Vascular endothelial growth factor receptor 1 (Homo sapiens) (UniProt P17948); details: at 10 µM
[15] = biological target: Receptor-type tyrosine-protein kinase FLT3 (Homo sapiens) (UniProt P36888); details: at 1 µM
Sequence of Receptor-type tyrosine-protein kinase FLT3 (Homo sapiens) (P36888 whole entry): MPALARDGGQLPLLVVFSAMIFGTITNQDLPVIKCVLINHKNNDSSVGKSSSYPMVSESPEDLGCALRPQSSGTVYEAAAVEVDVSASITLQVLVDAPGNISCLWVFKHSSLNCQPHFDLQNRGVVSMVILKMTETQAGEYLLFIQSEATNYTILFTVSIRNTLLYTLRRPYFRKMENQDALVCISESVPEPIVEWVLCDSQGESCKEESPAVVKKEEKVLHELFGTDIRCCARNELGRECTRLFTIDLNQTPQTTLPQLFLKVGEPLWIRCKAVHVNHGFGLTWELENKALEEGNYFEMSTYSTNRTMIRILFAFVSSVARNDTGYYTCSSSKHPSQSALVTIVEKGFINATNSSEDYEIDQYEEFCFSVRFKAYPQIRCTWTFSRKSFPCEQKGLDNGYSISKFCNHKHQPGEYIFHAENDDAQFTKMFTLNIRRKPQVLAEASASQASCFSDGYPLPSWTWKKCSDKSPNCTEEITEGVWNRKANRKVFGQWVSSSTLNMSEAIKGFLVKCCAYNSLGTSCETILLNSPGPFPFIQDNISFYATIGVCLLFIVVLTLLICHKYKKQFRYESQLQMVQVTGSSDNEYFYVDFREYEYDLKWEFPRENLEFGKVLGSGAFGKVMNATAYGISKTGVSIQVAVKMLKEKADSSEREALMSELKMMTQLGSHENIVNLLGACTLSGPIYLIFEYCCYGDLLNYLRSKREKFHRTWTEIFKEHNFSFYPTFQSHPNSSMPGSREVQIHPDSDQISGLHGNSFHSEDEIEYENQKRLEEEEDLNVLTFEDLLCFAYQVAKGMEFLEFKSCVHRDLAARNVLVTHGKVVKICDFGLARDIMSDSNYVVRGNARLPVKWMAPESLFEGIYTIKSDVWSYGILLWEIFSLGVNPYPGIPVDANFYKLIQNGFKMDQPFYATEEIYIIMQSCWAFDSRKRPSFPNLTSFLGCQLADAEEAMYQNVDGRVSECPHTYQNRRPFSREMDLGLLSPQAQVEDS

[16] = biological target: Receptor-type tyrosine-protein kinase FLT3 (Homo sapiens) (UniProt P36888); details: at 10 µM
[17] = biological target: Fibroblast growth factor receptor 4 (Homo sapiens) (UniProt P22455); details: at 10 µM
[18] = biological target: Tyrosine-protein kinase Fer (Homo sapiens) (UniProt P16591); details: at 10 µM
[19] = biological target: Fibroblast growth factor receptor 4 (Homo sapiens) (UniProt P22455); details: at 1 µM
[20] = biological target: Tyrosine-protein kinase Fer (Homo sapiens) (UniProt P16591); details: at 1 µM

Sequence of Fibroblast growth factor receptor 1 (Homo sapiens) (P11362 22-822 limits assumed): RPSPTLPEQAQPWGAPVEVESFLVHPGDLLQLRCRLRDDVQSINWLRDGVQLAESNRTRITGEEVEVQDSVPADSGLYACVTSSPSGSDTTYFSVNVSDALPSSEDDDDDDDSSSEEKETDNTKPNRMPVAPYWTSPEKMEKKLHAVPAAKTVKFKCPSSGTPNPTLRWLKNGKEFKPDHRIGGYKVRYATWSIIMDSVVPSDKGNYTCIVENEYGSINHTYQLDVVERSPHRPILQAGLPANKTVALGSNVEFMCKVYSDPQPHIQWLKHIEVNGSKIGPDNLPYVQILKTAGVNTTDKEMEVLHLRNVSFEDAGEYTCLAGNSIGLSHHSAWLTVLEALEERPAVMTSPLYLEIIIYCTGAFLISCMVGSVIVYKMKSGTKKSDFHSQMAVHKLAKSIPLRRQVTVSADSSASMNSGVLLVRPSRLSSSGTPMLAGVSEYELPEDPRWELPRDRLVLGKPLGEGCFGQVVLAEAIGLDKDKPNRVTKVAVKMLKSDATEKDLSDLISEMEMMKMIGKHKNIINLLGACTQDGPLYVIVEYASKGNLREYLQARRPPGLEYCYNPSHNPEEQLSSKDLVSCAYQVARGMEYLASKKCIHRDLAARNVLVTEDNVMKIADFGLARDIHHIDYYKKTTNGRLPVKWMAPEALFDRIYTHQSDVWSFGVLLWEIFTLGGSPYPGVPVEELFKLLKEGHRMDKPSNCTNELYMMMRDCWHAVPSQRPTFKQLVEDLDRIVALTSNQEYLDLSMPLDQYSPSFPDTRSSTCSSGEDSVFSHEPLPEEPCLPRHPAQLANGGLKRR
Sequence of Focal adhesion kinase 1 (Homo sapiens) (Q05397 2-1052 limits assumed): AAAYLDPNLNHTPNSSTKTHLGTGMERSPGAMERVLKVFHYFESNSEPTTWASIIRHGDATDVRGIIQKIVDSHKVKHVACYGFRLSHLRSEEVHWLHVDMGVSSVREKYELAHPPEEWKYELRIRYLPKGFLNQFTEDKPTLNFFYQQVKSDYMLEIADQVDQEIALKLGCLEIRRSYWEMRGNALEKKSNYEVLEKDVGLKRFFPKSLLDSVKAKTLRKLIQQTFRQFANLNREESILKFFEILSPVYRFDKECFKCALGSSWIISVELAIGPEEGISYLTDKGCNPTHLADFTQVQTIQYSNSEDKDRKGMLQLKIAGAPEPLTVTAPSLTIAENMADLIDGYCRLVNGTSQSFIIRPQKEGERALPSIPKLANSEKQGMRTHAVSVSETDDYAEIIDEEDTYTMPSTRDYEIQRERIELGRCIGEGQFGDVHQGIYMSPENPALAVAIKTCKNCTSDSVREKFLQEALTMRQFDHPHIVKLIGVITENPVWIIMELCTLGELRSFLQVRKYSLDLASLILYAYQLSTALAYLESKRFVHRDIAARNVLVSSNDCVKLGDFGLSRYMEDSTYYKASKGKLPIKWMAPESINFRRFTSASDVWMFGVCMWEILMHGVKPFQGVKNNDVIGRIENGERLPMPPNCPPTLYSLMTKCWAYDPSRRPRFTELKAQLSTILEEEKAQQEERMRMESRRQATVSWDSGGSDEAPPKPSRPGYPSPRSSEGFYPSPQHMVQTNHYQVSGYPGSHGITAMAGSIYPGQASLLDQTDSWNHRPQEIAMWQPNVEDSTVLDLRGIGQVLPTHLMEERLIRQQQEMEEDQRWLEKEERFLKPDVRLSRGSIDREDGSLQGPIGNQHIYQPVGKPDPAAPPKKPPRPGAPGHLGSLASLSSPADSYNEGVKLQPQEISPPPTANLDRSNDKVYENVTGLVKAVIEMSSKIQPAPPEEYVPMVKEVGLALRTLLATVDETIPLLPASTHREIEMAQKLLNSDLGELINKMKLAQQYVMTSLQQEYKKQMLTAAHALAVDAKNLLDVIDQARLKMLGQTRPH

SMILES	residual activity [1] [%]	residual activity [2] [%]	residual activity [3] [%]	residual activity [4] [%]	residual activity [5] [%]	residual activity [6] [%]	residual activity [7] [%]	residual activity [8] [%]	residual activity [9] [%]	residual activity [10] [%]	residual activity [11] [%]	residual activity [12] [%]	residual activity [13] [%]	residual activity [14] [%]	residual activity [15] [%]	residual activity [16] [%]	residual activity [17] [%]	residual activity [18] [%]	residual activity [19] [%]	residual activity [20] [%]
Nc1nccc(-c2c(-c3ccc(F)cc3)ncn2C2CCNCC2)n1	71	119	27	113	67	120	83	25	69	–	–	–	–	–	–	–	–	–	–	–
CCOC(=O)c1c(C)[nH]c(/C=C2\C(=O)Nc3ccccc32)c1C	89	98	80	83	85	–	–	74	1	119	80	87	38	15	6	9	–	–	–	–
O=c1cc(N2CCNCC2)oc2c(-c3ccccc3)cccc12	88	105	84	–	–	–	–	90	96	–	89	–	88	95	78	81	67	95	–	–
Nc1ncnc2c1c(-c1ccc(Oc3ccccc3)cc1)cn2C1CCCC1	46	13	-1	37	3	41	7	0	1	112	52	2	15	0	19	0	46	45	100	100
CC(C)(C)n1nc(Cc2cccc3ccccc23)c2c(N)ncnc21	81	28	2	62	18	–	–	4	42	95	27	35	62	14	102	75	72	39	115	104
Fc1ccc(-c2nc3n(c2-c2ccncc2)CCS3)cc1	–	137	–	–	–	–	–	97	89	–	–	–	–	–	98	82	–	–	–	–
N#Cc1c(NC(=O)c2cccc3ccccc23)sc2c1CCCC2	–	128	88	–	–	–	–	135	92	–	95	99	–	–	–	77	–	97	–	89
NC(=O)c1ccc(-c2nc(-c3ccc4c(c3)OCCO4)c(-c3ccccn3)[nH]2)cc1	–	–	–	117	82	–	–	–	79	–	–	–	82	70	64	51	95	–	122	–
CCCC(=O)Oc1ccc2[nH]c(C(=O)c3cc4ccccc4[nH]3)cc2c1	79	–	–	97	108	–	–	82	73	104	81	97	83	86	73	50	86	98	125	107
O=C1Nc2ccccc2/C1=C\c1c(Cl)[nH]c2ccccc12	85	–	–	119	79	–	–	64	64	99	78	–	–	38	–	55	–	67	–	–
O=C(CCCc1ccc(-c2ccccc2F)cc1)Nc1ccc(O)cc1	112	–	–	99	99	–	–	92	101	107	100	93	109	100	101	87	–	91	–	109
O=C1Cc2c([nH]c3ccc([N+](=O)[O-])cc23)-c2ccccc2N1	–	74	59	–	–	125	109	48	29	35	43	40	49	24	30	20	102	–	112	–
COc1cc2ncnc(Nc3cccc(Cl)c3)c2cc1OC	–	–	32	101	66	104	74	12	47	119	86	52	60	16	111	52	–	105	–	113
CCN1/C(=C/C(C)=O)Sc2ccc(OC)cc21	–	–	–	–	–	–	–	73	–	–	–	–	–	81	64	39	–	–	–	–
O=S(=O)(c1cccc2cnccc12)N1CCCNCC1	–	–	81	–	–	–	–	–	–	–	–	–	–	–	–	–	–	–	–	–
COc1ccc2c(c1)c(C1=C(c3c[nH]c4ccccc34)C(=O)NC1=O)cn2CCCN(C)C	–	38	3	72	18	63	13	33	2	96	26	–	2	0	21	0	–	58	120	102
O=C(Nc1nc2ccccc2n1CCN1CCOCC1)c1cccc([N+](=O)[O-])c1	87	–	–	–	–	–	–	–	36	101	74	102	–	–	38	29	–	–	114	–
COc1cc2nccc(Oc3ccc(NC(=O)Nc4cc(C)on4)c(Cl)c3)c2cc1OC	35	–	–	25	5	–	28	4	-1	78	46	8	–	–	–	–	31	–	76	–
Nc1ncnc2[nH]nc(Nc3ccc(F)cc3)c12	–	–	–	91	60	113	–	18	80	98	–	56	–	35	114	94	–	99	98	98

SMILES	residual activity [1] [%]	residual activity [2] [%]	residual activity [3] [%]	residual activity [4] [%]	residual activity [5] [%]	residual activity [6] [%]	residual activity [7] [%]	residual activity [8] [%]	residual activity [9] [%]	residual activity [10] [%]	residual activity [11] [%]	residual activity [12] [%]	residual activity [13] [%]	residual activity [14] [%]	residual activity [15] [%]	residual activity [16] [%]	residual activity [17] [%]	residual activity [18] [%]	residual activity [19] [%]	residual activity [20] [%]
COc1cc2c(cc1OC)-c1n[nH]c(Nc3cccc(F)c3)c1C2	–	–	–	–	–	111	67	4	–	–	59	20	–	–	47	5	101	82	117	100
O=C1NC(=O)C(c2cn(CCCO)c3ncccc23)=C1c1cnccn1	–	80	68	91	81	–	–	97	28	–	–	95	41	46	57	51	–	94	–	89
O=C(O)/C=C/c1cc(Br)c(Br)c(Br)c1Br	98	–	–	–	94	103	99	103	79	97	74	104	92	67	72	27	96	107	–	97
O=C(NC(NC(=S)Nc1ccc(F)c([N+](=O)[O-])c1)C(Cl)(Cl)Cl)C(c1ccccc1)c1ccccc1 (stereo not drawn)	–	–	59	–	73	–	–	–	93	–	–	–	–	–	99	82	83	103	–	–
CSc1nc(-c2ccc(F)cc2)c(-c2ccnc(NC(C)c3ccccc3)c2)[nH]1 (stereo not drawn)	–	126	53	87	68	–	78	71	97	102	87	84	–	80	86	83	78	–	–	–
N#C/C(=C1/Nc2ccccc2S1)c1ccnc(NCCc2cccnc2)n1	60	–	–	100	45	–	–	44	68	96	73	81	78	33	–	–	67	60	117	89
CC(C)[C@H](CO)Nc1nc(Nc2cc(N)cc(Cl)c2)c2ncn(C(C)C)c2n1	3	–	–	84	22	92	20	3	11	57	12	33	–	–	12	2	88	23	–	88
COc1ccc(-c2cnc3c(-c4ccsc4)cnn3c2)cc1	–	–	–	–	–	93	124	–	21	–	82	–	33	48	53	19	–	98	–	–
COc1ccc(COc2ccc(Cc3cnc(N)nc3N)cc2OC)cc1	–	112	–	112	76	–	–	–	–	–	–	–	–	–	–	–	–	–	131	–
O=c1c(-c2ccc(F)cc2)c(-c2ccncc2)[nH]n1-c1ccc(Cl)cc1	–	127	40	–	–	123	–	65	–	–	–	–	100	50	–	–	–	–	–	–
CCOc1nc(NC(=O)Cc2cc(OC)ccc2OC)cc(N)c1C#N	–	–	–	100	–	–	–	–	–	–	–	–	–	–	–	–	–	–	–	–
CN([C@@H](Cc1ccc(OS(=O)(=O)c2cccc3cnccc23)cc1)C(=O)N1CCN(c2ccccc2)CC1)S(=O)(=O)c1cccc2cnccc12	–	–	58	–	–	–	58	–	–	–	–	–	–	–	–	76	–	–	–	–
O=c1cc(N2CCOCC2)oc2c(-c3ccccc3)cccc12	–	–	81	–	–	101	73	–	–	–	–	–	–	–	–	–	70	–	–	101
Nc1nc(Nc2ccc(S(N)(=O)=O)cc2)nn1C(=O)c1c(F)cccc1F	52	–	–	36	7	29	4	20	1	–	–	63	18	2	–	5	66	55	99	101
COc1ccc(Cl)cc1NC(=O)Nc1cc(C)nc2ccccc12	64	–	–	–	–	–	–	82	–	–	94	99	96	91	–	–	–	–	–	–
N#C/C(=C\c1ccc(O)c(O)c1)C(=O)NCc1ccccc1	–	–	–	103	120	–	–	82	–	124	76	–	–	–	–	–	–	–	–	–
COc1ccc(CNC(=O)Nc2ncc([N+](=O)[O-])s2)cc1	–	102	77	100	78	112	113	28	59	–	–	31	74	49	–	–	–	–	–	–
CC(C)(C)c1nc2c3ccc(F)cc3c3c(=O)[nH]ccc3c2[nH]1	9	–	–	–	–	–	–	–	28	–	–	–	–	–	45	26	–	27	119	67
Nc1n[nH]c2nc3ccccc3nc12	83	–	–	122	84	–	–	87	79	95	87	100	89	66	70	45	–	90	120	90
